# Experimental data published in PubChem BioAssay (NCI).
# Values joined by “and” are separate entries in the source; they are usually repeats but may differ in a detail not shown here. Equal values may be shown once. About 83,000 compounds went through this panel and 20% of them were active in at least one assay; those are over-represented in the sample as a whole.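 Plates (96-well) were seeded with cells, treated with compound at one concentration, and incubated for 48 hours before percent growth was determined.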 Active and inactive are the calls of the source. How the source made its calls: active means growth percent below 10; inactive means the rest.
# Legend:
# Assay in all cases: NCI-60 one-dose screen, 48 h (100 = growth as untreated, 0 = no growth, -100 = all killed)
# Settings in all cases: 10 µM unless noted
# [1] = system: DU-145 prostate
# [2] = system: K-562 leukemia
# [3] = system: MALME-3M melanoma
# [4] = system: MDA-MB-231 breast
# [5] = system: RXF 393 renal
# [6] = system: SF-268 CNS
# [7] = system: SF-295 CNS
# [8] = system: SF-539 CNS
# [9] = system: UACC-257 melanoma
# [10] = system: M14 melanoma
SMILES,growth [1],growth [2],growth [3],growth [4],growth [5],growth [6],growth [7],growth [8],growth [9],growth [10]
CCOP(C)(=O)/C(Cc1ccc(OC)c(OC)c1)=N\O (stereo not given),116% (inactive),101% (inactive),98.5% (inactive),109% (inactive),113% (inactive),102% (inactive),100% (inactive),100% (inactive),113% (inactive),108% (inactive)
Clc1ccc2c(c1)N(C1CCCN(Cc3ccccc3)C1)c1ccccc1S2 (stereo not given),74.1% (inactive),18.5% (inactive),78.4% (inactive),51.8% (inactive),-15.7% (active),39.2% (inactive),77.6% (inactive),40.8% (inactive),55.1% (inactive),-26.9% (active)
N=c1sc2ccccc2n1CC(=O)O,110% (inactive),108% (inactive),110% (inactive),102% (inactive),113% (inactive),98.7% (inactive),98% (inactive),101% (inactive),89.7% (inactive),95.7% (inactive)
CC(=O)Oc1cc(C(C)C)c(OCCN(C)C)cc1C,124% (inactive) and 118% (inactive),115% (inactive) and 124% (inactive),97.5% (inactive) and 106% (inactive),103% (inactive) and 112% (inactive),112% (inactive) and 101% (inactive),112% (inactive) and 109% (inactive),103% (inactive) and 92% (inactive),112% (inactive) and 99.6% (inactive),-91.1% (active) and 97.5% (inactive),99.8% (inactive)
Cc1cc2nc3ccc(=[N+](C)C)cc-3sc2cc1N,3.25% (active) and -41.6% (active),7.3% (active),-47.8% (active) and -3.68% (active),-18.8% (active) and -10.4% (active),51.6% (inactive) and 36% (inactive),-8.64% (active) and -29.4% (active),4.64% (active) and 15.1% (inactive),-39.6% (active) and 3.1% (active),24.9% (inactive) and 61.4% (inactive),-26.3% (active) and 8.5% (active)
CCCCCCCCCCCCCCCCC(=O)O,107% (inactive),89.5% (inactive),98.3% (inactive),105% (inactive),99.5% (inactive),102% (inactive),104% (inactive),106% (inactive),101% (inactive),104% (inactive)
O=C(O)c1cccc(Br)c1,113% (inactive) and 114% (inactive),89.4% (inactive) and 93.6% (inactive),99.5% (inactive) and 107% (inactive),97.9% (inactive) and 114% (inactive),108% (inactive) and 107% (inactive),101% (inactive) and 102% (inactive),94.3% (inactive) and 98.2% (inactive),94% (inactive) and 98.7% (inactive),97.6% (inactive) and 85.2% (inactive),99.7% (inactive) and 103% (inactive)
Cc1cc(NC(=O)NC(=O)c2ccccc2N(C)C)ccc1Oc1ncc(Br)cn1,-3.51% (active) and 20.7% (inactive),0.98% (active) and 20.3% (inactive),24.6% (inactive) and 55.2% (inactive),9.21% (active) and 34.1% (inactive),30.2% (inactive) and -1.61% (active),44.8% (inactive) and 63.6% (inactive),35.1% (inactive) and 36.1% (inactive),-8.43% (active) and -14.3% (active),26% (inactive) and 73.5% (inactive),22.8% (inactive) and 17.1% (inactive)
O=P(O)(O)OC1C(OP(=O)(O)O)C(OP(=O)(O)O)C(OP(=O)(O)O)C(OP(=O)(O)O)C1OP(=O)(O)O.[Cu+2] (stereo not given),104% (inactive),94.7% (inactive),93.4% (inactive),80.7% (inactive),125% (inactive),125% (inactive),91% (inactive),72% (inactive),80.2% (inactive),102% (inactive)
O=C(O)Cc1cc(=O)[nH]n(-c2ccccc2)c1=O,115% (inactive),100% (inactive),113% (inactive),101% (inactive),109% (inactive),96.8% (inactive),97.4% (inactive),99.1% (inactive),98.2% (inactive),106% (inactive)
Cc1ccc(NC(=S)N/C=C(\c2ccccc2)S(=O)Cc2ccccc2)c(C)c1 (stereo not given),109% (inactive),98.2% (inactive),106% (inactive),104% (inactive),106% (inactive),101% (inactive),98.9% (inactive),103% (inactive),98.9% (inactive),97.3% (inactive)
NC(=O)Cc1nc(O)cc(=O)[nH]1,115% (inactive),102% (inactive),103% (inactive),96.5% (inactive),107% (inactive),102% (inactive),96.5% (inactive),101% (inactive),86.4% (inactive),101% (inactive)
O=C(NC(=O)c1ccc(F)c(Cl)c1)NC1CC1,106% (inactive) and 98.7% (inactive),78.4% (inactive) and 95.9% (inactive),107% (inactive) and 98.9% (inactive),117% (inactive),113% (inactive),103% (inactive),104% (inactive) and 99.5% (inactive),110% (inactive) and 98.4% (inactive),97.3% (inactive) and 103% (inactive),94.7% (inactive) and 109% (inactive)
CCN(CC)C(=S)SCCO,107% (inactive),97% (inactive),99.7% (inactive),101% (inactive),106% (inactive),102% (inactive),106% (inactive),102% (inactive),96.3% (inactive),106% (inactive)
O=C1C2=C(Nc3cc(Cl)ccc3N2)OC1c1c[nH]c2ccc(COc3ccccc3)cc12 (stereo not given),73.7% (inactive),79.7% (inactive),74% (inactive),59.5% (inactive),43.9% (inactive),30.4% (inactive),33.5% (inactive),53.8% (inactive),80.3% (inactive),94.2% (inactive)
Cc1c(O)nc(N)[nH]c1=O,119% (inactive),118% (inactive),109% (inactive),104% (inactive),118% (inactive),123% (inactive),97.4% (inactive),106% (inactive),105% (inactive),98.5% (inactive)
CCOC(=O)CN1CCC(C(=O)OCC)CC1,118% (inactive),118% (inactive),111% (inactive),103% (inactive),127% (inactive),113% (inactive),119% (inactive),117% (inactive),110% (inactive),105% (inactive)
COc1ccc2oc3cc(NCCN(C)C)ccc3c(=O)c2c1,108% (inactive) and 76.6% (inactive),66.7% (inactive) and 43.2% (inactive),94.8% (inactive) and 81.7% (inactive),83.5% (inactive) and 73.6% (inactive),107% (inactive) and 92.5% (inactive),104% (inactive) and 82.7% (inactive),54.7% (inactive) and 72.1% (inactive),80.7% (inactive) and 84.2% (inactive),86.9% (inactive),96.5% (inactive) and 76.7% (inactive)
CCC(C)NC(=O)c1ccccc1C (stereo not given),106% (inactive),129% (inactive),77.7% (inactive),104% (inactive),96% (inactive),101% (inactive),100% (inactive),96.6% (inactive),100% (inactive),95.3% (inactive)
OC(CC(c1ccccc1)c1cccc2ccccc12)(c1ccccc1)c1ccccc1 (stereo not given),108% (inactive) and 103% (inactive),92.9% (inactive) and 67.2% (inactive),101% (inactive) and 104% (inactive),69.4% (inactive) and 71.2% (inactive),92.7% (inactive) and 86.7% (inactive),84.9% (inactive) and 89.4% (inactive),80% (inactive) and 81.3% (inactive),94.4% (inactive) and 93.3% (inactive),62.8% (inactive) and 85.3% (inactive),72.1% (inactive) and 77.2% (inactive)
Cc1cc(-c2ccc(N=Nc3c(C)nn(-c4ccc(S(=O)(=O)O)cc4)c3O)c(C)c2)ccc1N=Nc1ccc(O)c(C(=O)O)c1,108% (inactive),104% (inactive),111% (inactive),97.2% (inactive),113% (inactive),97.6% (inactive),93.4% (inactive),101% (inactive),101% (inactive),107% (inactive)
